Assay [1] deals with PRMT1 (protein arginine N-methyltransferase 1). The assay is described as follows: PRMT1 binders on small-molecule microarrays, primary screen, biochemical, small-molecule microarray, 635 nm fluorescence (AID 1088).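 Further: binding of Prmt1 protein to compounds spotted on small-molecule microarray slides.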 Conditions: small-molecule microarray binding, higher = more signal.
The nature of assay [2]: yeast growth modulation, basal conditions, primary screen, YJM789 clinical isolate, OD600, 24 h (AID 1089).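 Further: growth of clinical yeast isolate S. cerevisiae YJM 789 seeded 1000 cells per well; test concentration not given here.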 Conditions: S. cerevisiae YJM789 growth, higher = more signal, called active from +8 up or from −8 down.
The nature of assay [3]: fission yeast growth modulation, primary screen, strain 972, OD600, 24 h, no modulator (AID 1090).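 Further: basal condition with compound alone and no growth modifier present; test concentration not given here.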 Conditions: S. pombe 972 growth, higher = more signal, called active from +8 up or from −8 down.
Assay [4] in a line: S. cerevisiae growth modulation with rapamycin, primary screen, strain BY4716, OD600, 96 h (AID 1091). Further: test concentration not given here. The conditions noted are these: higher = more signal, called active from +8 up or from −8 down.
In assay [5] the target is Torsin-1A-interacting protein 2 (Homo sapiens) (UniProt Q8NFQ8). The assay is described as follows: LULL1 binders on small-molecule microarray, primary screen, cell lysate, human LULL1 lysate, 635/667 nm fluorescence (AID 1092).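 Further: probe is lysate of COS7 cells overexpressing human LULL1; score merges per-feature 667 nm fluorescence with signal-to-noise.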 The conditions noted are these: hLULL1 lysate binding, 635 nm fluorescence, higher = more signal.
The nature of assay [6]: E. coli growth modulation, two-sided OD650, primary screen, E. coli filamentation project, strain DRC41, 24 h (AID 1093).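 Further: MC1000 strain lacking acrAB efflux and sulA so SOS filamentation is blocked; test concentration not given here.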 Conditions: OD650, 24 h, higher = more signal, called active from +8 up or from −8 down.
Assay [7] in a line: small-molecule microarray binders of probe aLefty2, primary screen, biochemical, biotinylated probe, 635/667 nm fluorescence (AID 1094).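 Further: score merges spot fluorescence near 667 nm with spot signal-to-noise ratio.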 Conditions: higher = more signal.
Assay [8] concerns Noggin (protein binding on small-molecule microarray). Kind of assay: Noggin binders on small-molecule microarray, primary screen, biochemical, 635/667 nm fluorescence (AID 1095).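 Further: score merges 667 nm feature fluorescence with signal to noise over triplicate slides.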 The conditions noted are these: 635 nm fluorescence, higher = more signal.
Assay [9] deals with Neurogenic locus notch homolog protein 3 (Homo sapiens) (UniProt Q9UM47). The assay is described as follows: NOTCH3 binders on small-molecule microarray, primary screen, biochemical, 635/667 nm fluorescence (AID 1096). Conditions: NOTCH3 binding, 635 nm fluorescence, higher = more signal.
A short description of assay [10]: small-molecule microarray binders of probe aEGFR, primary screen, biochemical, biotinylated probe, 635/667 nm fluorescence (AID 1097).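 Further: probe is a biotinylated anti-EGFR antibody binding compounds printed on slides; score combines fluorescence near 667 nm and signal to noise of each spot.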 Conditions: higher = more signal.

Consider 15 molecules from PubChem BioAssay.

Activity calls are given as the source filed them.

Sequence of Torsin-1A-interacting protein 2 (Homo sapiens) (Q8NFQ8 whole entry, looked up): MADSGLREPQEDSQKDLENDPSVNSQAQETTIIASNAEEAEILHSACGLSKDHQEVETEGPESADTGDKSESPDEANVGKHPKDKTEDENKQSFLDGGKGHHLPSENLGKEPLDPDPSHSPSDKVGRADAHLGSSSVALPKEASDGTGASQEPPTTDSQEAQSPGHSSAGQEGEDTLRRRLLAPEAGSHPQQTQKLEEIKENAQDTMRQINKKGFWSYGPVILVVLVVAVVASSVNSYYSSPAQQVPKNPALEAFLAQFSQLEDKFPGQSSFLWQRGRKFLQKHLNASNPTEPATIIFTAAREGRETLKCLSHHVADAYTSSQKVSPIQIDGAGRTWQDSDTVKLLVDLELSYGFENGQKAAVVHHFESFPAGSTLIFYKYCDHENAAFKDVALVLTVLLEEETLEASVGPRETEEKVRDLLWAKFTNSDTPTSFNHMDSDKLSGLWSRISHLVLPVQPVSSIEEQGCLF
Sequence of Neurogenic locus notch homolog protein 3 (Homo sapiens) (Q9UM47 whole entry, looked up): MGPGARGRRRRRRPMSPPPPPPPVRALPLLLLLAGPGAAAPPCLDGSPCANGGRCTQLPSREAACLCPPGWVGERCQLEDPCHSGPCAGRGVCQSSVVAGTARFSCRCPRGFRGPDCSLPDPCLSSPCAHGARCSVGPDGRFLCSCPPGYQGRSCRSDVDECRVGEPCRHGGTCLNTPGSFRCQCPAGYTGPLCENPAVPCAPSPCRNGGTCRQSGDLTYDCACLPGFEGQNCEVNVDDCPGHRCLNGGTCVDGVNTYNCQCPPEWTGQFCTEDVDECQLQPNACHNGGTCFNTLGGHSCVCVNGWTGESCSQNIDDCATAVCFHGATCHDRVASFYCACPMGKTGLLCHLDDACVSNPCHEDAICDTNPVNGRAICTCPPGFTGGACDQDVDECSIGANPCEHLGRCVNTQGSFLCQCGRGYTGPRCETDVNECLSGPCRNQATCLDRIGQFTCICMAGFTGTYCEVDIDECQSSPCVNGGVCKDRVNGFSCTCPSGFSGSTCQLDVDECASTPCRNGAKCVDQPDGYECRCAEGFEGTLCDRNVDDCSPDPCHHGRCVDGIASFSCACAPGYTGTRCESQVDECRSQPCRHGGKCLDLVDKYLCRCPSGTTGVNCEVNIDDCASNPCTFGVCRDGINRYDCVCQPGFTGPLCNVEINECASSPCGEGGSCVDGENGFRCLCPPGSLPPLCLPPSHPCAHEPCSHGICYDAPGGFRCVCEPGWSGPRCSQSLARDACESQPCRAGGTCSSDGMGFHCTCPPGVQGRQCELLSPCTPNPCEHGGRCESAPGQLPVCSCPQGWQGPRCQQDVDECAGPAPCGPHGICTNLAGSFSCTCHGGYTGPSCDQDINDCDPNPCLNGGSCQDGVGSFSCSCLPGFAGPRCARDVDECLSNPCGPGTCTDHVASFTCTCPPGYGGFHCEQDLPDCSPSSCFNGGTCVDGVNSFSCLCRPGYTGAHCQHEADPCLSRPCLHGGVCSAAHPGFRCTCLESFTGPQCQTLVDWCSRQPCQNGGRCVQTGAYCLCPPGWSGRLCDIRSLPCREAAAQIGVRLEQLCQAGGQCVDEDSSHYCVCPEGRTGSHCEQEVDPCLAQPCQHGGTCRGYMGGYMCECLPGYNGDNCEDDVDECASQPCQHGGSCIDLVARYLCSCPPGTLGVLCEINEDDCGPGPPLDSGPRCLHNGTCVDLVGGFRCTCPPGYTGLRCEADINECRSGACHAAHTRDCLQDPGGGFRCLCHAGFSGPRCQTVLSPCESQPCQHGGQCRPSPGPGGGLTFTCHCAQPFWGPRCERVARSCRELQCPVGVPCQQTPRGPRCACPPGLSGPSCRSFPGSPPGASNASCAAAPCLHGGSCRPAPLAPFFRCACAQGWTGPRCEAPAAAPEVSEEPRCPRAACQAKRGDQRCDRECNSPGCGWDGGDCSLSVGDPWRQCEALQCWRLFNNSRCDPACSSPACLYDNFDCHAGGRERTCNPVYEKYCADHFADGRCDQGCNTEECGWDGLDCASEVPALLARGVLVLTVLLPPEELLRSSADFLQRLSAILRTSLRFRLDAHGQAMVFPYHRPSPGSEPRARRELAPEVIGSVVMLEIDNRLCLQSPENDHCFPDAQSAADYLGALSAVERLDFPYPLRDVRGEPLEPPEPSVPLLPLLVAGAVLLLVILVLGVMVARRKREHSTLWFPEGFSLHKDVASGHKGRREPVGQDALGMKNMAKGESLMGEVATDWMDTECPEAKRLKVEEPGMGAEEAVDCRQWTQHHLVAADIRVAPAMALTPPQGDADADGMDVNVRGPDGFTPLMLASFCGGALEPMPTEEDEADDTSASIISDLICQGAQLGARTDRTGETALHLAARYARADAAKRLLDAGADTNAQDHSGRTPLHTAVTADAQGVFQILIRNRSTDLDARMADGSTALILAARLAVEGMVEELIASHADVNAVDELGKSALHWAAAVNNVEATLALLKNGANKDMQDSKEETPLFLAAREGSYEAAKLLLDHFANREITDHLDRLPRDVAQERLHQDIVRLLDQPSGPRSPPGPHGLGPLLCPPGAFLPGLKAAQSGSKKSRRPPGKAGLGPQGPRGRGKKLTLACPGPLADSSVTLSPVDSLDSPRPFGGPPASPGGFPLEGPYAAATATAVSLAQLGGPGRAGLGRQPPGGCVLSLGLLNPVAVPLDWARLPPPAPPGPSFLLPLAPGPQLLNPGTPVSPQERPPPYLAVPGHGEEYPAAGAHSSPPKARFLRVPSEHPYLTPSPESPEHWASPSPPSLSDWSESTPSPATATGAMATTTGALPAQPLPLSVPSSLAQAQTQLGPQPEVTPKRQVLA

Take `O=C1C[C@]2(c3ccc([N+](=O)[O-])cc3)C(=O)N(C3CC3)c3cc(CO)ccc3[C@H]2N1CC12CC3CC(CC(C3)C1)C2`: the composite z-score in assay [1] was 0.739; in assay [5], 1.87; in assay [7], -0.171; in assay [8], -1.02; in assay [9] it was -0.466; in assay [10], -0.228. In addition, the z-score was -0.263 (inactive) in assay [2], 0.436 (inactive) in assay [3], -0.574 (inactive) in assay [4] and -1.29 (inactive) in assay [6].

In the case of `O=C1C2C=CC(C(O)c3ccco3)N(Nc3ccccc3F)C2C(=O)N1c1ccccc1` (stereo not given), the composite z-score in [1] is -0.281; in [5], 2.46; in [7], 0.0686; in [8] it was -0.221; in assay [9] it was 0.569; in assay [10], -0.0435. Further, the z-score is 0.252 (inactive) in [2], 0.512 (inactive) in [3], -0.119 (inactive) in assay [4] and -1.47 (inactive) in assay [6].

Turning to `C=CC[C@@H](OC(=O)Nc1ccc(OC)cc1)c1ccc(O)c(F)c1`, the composite z-score was 0.349 in [1]; 2.09 in assay [5]; -0.146 in assay [7]; -0.488 in assay [8]; -0.6 in [9]; -0.241 in assay [10]. For the same molecule, the z-score is -23.4 (active) in assay [2], -20.3 (active) in [3], -2.74 (inactive) in assay [4] and 0.92 (inactive) in assay [6].

Take `Cc1ccc(F)cc1S(=O)(=O)N[C@@H]1CCN(Cc2ccc(Br)cc2)C1`: the composite z-score in assay [1] was -0.268; in [5] it was -1.04; in assay [7], -0.161; in assay [8], 1.21; in assay [9] it was 0.895; in assay [10], -0.0455. Moreover, the z-score in [2] is -1.47 (inactive); in [3], -17.4 (active); in assay [4], -1.73 (inactive); in assay [6], -1.12 (inactive).

Take `COc1ccc([Si](C)(C)[C@@H]2[C@@H](CC(=O)N3Cc4ccccc4C[C@H]3CO)O[C@]3(C(=O)N(Cc4ccc(N5C(=O)c6cccc7cccc5c67)cc4)c4ccccc43)[C@H]2C)cc1`: the composite z-score in assay [1] turned out to be 1.55; in [5], 1.74; in assay [7], 0.104; in assay [8] it was 1.14; in [9] it was 1.04; in assay [10], 0.0717. Also, the z-score was -0.297 (inactive) in assay [2], 0.389 (inactive) in [3], 1.39 (inactive) in [4] and -0.465 (inactive) in assay [6].

Regarding `CC(C)C[C@@H]1NC(=O)[C@@H]2C[C@H](C(=O)NCCCCCCN)[C@H](c3cccc(OCCO)c3)N2C1=O`, the composite z-score in assay [1] was found to be 1.53; in [5], 2.98; in [7], 0.235; in assay [8], 0.993; in [9], 1.12; in assay [10], 0.0499. The z-score in assay [2] was -0.148 (inactive); in [3], -0.114 (inactive); in assay [4] it was -0.502 (inactive); in [6], 1.03 (inactive).

Consider `CCCCC[C@H]1OC[C@@]23C=C(Br)[C@@H](CC12)[C@@]1(CO1)C3=O` (stereo not given in full), for which the composite z-score in assay [1] is 0.915; in assay [5], 0.24; in [7], -0.231; in assay [8] it was 0.483; in [9], 0.0322; in assay [10], -0.122. The z-score in [2] is -1.01 (inactive); in [3] it was -6.44 (inactive); in [4], -0.76 (inactive); in assay [6], -0.971 (inactive).

Turning to `COCCOC(=O)N1C(=O)[C@@]2(c3ccccc31)[C@H](c1ccc(O)cc1)N1[C@H](c3ccccc3)[C@H](c3ccccc3)OC(=O)[C@H]1[C@@H]2C(=O)N1CCN(c2ncccn2)CC1`, the composite z-score in assay [1] is 1.55; in assay [5], 2.78; in assay [7], 0.0669; in [8], 1.13; in assay [9] it was 0.855; in assay [10], 0.0334. The z-score was 0.42 (inactive) in [2], 1.17 (inactive) in assay [3], 1.84 (inactive) in assay [4] and 1.05 (inactive) in [6].

In the case of `CCCCNC(=O)c1ccc(C#CC(C)(C)C)c(OC(C)=O)c1`, the composite z-score is 1.45 in assay [1]; 0.503 in assay [5]; -0.159 in assay [7]; 0.0904 in assay [8]; 1.1 in assay [9]; -0.127 in assay [10]. Also, the z-score was 0.0582 (inactive) in assay [2], -5.49 (inactive) in assay [3], -1 (inactive) in [4] and 1.05 (inactive) in assay [6].

Take `CCCC=C(CCC)[C@@H](NS(=O)(=O)CC12CCC(CC1=O)C2(C)C)c1ccc(C(=O)OC)cc1` (stereo not given in full): the composite z-score is 0.788 in assay [1]; 3.78 in [5]; 0.0672 in [7]; -0.132 in [8]; 0.408 in [9]; 0.471 in [10]. For the same molecule, the z-score is -0.723 (inactive) in assay [2], -0.005 (inactive) in [3], -0.909 (inactive) in [4] and 0.0623 (inactive) in [6].

With `CCCCCCc1nc(Cc2cc(OC)c(OC)c(OC)c2)cc2c1[Si](C(C)C)(C(C)C)OC2`, the composite z-score in assay [1] was -0.114; in assay [5], -0.233; in assay [7], -0.0985; in [8], 0.158; in [9] it was -0.0693; in [10], -0.232. In addition, the z-score was 0.654 (inactive) in [2], -0.0595 (inactive) in [3], 0.0907 (inactive) in assay [4] and -0.527 (inactive) in [6].

As to `NC(=O)NCC#Cc1ccc2c(c1)[C@]1(C(=O)N2)[C@H](c2ccccc2OCCO)N2[C@H](c3ccccc3)[C@H](c3ccccc3)OC(=O)[C@H]2[C@@H]1C(=O)NC[C@H](O)c1ccccc1`, the composite z-score in assay [1] was 0.415; in assay [5], 1.06; in assay [7], 0.448; in assay [8], -0.0053; in assay [9], -0.112; in [10], -0.162. In addition, the z-score is 1.5 (inactive) in assay [2], 1.32 (inactive) in [3], 3.89 (inactive) in assay [4] and 2.36 (inactive) in assay [6].

As to `[N-]=[N+]=Nc1ccccc1C[C@@]1(C(N)=O)N=C(c2ccc(OCCCO)cc2)O[C@@H]1c1ccccc1N=[N+]=[N-]`, the composite z-score was 0.319 in [1]; 2.05 in assay [5]; 0.281 in [7]; -0.467 in [8]; 0.0955 in assay [9]; 0.639 in assay [10]. The z-score is -0.974 (inactive) in assay [2], -1.01 (inactive) in assay [3], -0.933 (inactive) in assay [4] and 0.905 (inactive) in [6].

`CC[C@@H]1O[Si](C(C)C)(C(C)C)c2c1cc(-c1cc(C)c(OC)c(C)c1)nc2-c1ccc(Oc2ccccc2)cc1`: the composite z-score was -0.0555 in assay [1]; -0.346 in [5]; -0.123 in assay [7]; 0.0174 in [8]; 0.0178 in assay [9]; -0.162 in assay [10]. Also, the z-score was 0.0662 (inactive) in assay [2], 0.131 (inactive) in assay [3], -0.798 (inactive) in [4] and -0.333 (inactive) in assay [6].

As for `COCCOC(=O)N1C(=O)[C@@]2(c3cc(C#CC4=CCCCC4)ccc31)[C@H](C(=O)Nc1nc3ccccc3s1)[C@H]1C(=O)O[C@H](c3ccccc3)[C@H](c3ccccc3)N1[C@@H]2c1ccc(O)cc1`, the composite z-score is 1.55 in [1]; 2.38 in assay [5]; -0.0823 in [7]; 1.21 in assay [8]; 1.07 in assay [9]; -0.0975 in assay [10]. In addition, the z-score in assay [2] was 0.128 (inactive); in assay [3], -0.663 (inactive); in [4], 0.364 (inactive); in [6] it was 0.0627 (inactive).
